For some of these results: Results with a measured potency or affinity are listed apart.
Experiments:
Design in all cases: scale not given: direction of the effect not stated beside the values
[1] = biological target: Protein translocase subunit SecA (Escherichia coli (strain K12)) (UniProt P10408); experiment: Assay to Identify E. coli SecA ATPase Inhibitors; assay type: functional; conditions: 30 µM
[2] = biological target: T1, Ubiquitin-activating enzyme e1, putative (Leishmania donovani (strain BPK282A1)) (UniProt E9BSI1); experiment: Leishmania donovani Ubiquitin Activating Enzyme (LdE1); assay type: functional; conditions: 30 µM
T1 sequence (whole entry): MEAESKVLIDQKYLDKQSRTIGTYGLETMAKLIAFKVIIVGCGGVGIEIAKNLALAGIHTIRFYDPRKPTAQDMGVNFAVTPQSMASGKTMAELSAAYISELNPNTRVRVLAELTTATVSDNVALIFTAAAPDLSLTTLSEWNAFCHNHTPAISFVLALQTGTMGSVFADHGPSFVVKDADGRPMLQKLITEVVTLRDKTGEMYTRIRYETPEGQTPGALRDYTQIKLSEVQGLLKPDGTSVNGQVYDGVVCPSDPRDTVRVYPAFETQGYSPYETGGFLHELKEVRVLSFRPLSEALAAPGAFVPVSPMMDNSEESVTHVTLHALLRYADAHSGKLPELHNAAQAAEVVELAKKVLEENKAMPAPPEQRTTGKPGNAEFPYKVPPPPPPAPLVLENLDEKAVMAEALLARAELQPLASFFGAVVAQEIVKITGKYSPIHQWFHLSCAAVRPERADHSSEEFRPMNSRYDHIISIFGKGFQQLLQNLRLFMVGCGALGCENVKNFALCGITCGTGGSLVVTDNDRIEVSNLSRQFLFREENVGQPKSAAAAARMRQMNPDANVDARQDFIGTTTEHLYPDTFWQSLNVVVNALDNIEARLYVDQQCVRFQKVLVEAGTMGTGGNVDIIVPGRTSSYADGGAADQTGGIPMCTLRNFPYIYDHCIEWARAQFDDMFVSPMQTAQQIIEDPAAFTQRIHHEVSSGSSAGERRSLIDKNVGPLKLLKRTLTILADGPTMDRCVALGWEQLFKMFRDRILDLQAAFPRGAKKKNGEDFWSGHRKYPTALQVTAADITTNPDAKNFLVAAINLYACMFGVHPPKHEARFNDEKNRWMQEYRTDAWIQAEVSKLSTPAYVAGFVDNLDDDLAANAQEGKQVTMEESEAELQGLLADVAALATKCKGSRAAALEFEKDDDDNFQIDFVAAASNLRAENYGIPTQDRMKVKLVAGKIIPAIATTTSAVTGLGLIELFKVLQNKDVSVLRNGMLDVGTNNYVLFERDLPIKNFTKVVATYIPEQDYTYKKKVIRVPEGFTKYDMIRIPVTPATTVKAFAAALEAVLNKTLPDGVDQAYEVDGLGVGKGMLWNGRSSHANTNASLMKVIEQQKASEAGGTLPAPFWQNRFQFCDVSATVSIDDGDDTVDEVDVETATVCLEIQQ

[3] = biological target: AMP-activated protein kinase, AMPK (Homo sapiens) (UniProt P54646+O43741+P54619+Q9UGJ0+Q9Y478+Q13131+Q9UGI9); experiment: AMP-dependent Kinase enzyme assay. An in vitro enzyme assay that detects ADP turnover that is directly proportional to AMPK activity. This uses naive AMPK that is activated during the assay with MK-8722; assay type: functional; conditions: 30 µM
[4] = biological target: Sialic acid-binding Ig-like lectin 9 (Homo sapiens) (UniProt Q9Y336); experiment: Hs-Siglec9 ALPHAscreen SOP 20170721; conditions: 10 µM
[5] = system: Trypanosoma cruzi; experiment: Trypanosoma cruzi phosphomannomutase and mannose-1-phosphate guanylyltransferase assay; assay type: functional; conditions: 10 µM
[6] = biological target: T2, Arginase-2, mitochondrial (Homo sapiens) (UniProt P78540); experiment: in vitro enzyme assay to detect the production of urea directly proportional to the activity of Arginase II; assay type: functional; conditions: 33.3 µM; also: in the data most compounds retested in dose-response had high values
T2 sequence (whole entry): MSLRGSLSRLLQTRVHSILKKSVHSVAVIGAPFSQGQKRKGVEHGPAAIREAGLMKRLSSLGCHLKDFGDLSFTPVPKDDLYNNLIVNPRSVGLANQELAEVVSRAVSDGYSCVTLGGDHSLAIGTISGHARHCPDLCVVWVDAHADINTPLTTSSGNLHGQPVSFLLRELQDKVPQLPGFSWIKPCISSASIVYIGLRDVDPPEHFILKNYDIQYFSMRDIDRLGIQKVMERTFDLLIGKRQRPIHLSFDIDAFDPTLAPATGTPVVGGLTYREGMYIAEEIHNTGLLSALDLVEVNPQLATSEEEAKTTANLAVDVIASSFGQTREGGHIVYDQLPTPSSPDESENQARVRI

[7] = biological target: T3, Proteasome subunit beta (Trypanosoma cruzi) (UniProt O96673); experiment: Trypanosoma cruzi proteasome chymotrypsin-like activity (TcProtChymo) assay.; also: in the data most compounds retested in dose-response had high values; assay type: functional; conditions: 9.37 µM
T3 sequence (whole entry): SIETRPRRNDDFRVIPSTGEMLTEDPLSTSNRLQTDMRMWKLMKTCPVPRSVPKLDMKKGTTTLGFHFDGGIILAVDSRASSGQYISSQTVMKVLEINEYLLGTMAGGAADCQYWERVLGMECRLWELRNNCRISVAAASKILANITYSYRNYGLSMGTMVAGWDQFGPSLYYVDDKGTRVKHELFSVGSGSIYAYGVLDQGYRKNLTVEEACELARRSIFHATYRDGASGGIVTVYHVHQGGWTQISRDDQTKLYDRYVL

[8] = species on record: Homo sapiens; experiment: To identify inhibition of the IFN signalling (Jak-Stat) pathway via expression of an eGFP reporter gene under the control of an IFN-stimulated response element (ISRE) containing MxA promoter.; assay type: functional; conditions: 30 µM
[9] = biological target: T4, Tyrosyl-tRNA synthetase, putative (Trypanosoma cruzi (strain CL Brener)) (UniProt Q4DSP6); experiment: Trypanosoma cruzi tyrosyl tRNA synthetase (TcYRS) _High Tyrosine SOP; assay type: functional; conditions: 30 µM; also: in the data most compounds retested in dose-response had high values
T4 sequence (whole entry): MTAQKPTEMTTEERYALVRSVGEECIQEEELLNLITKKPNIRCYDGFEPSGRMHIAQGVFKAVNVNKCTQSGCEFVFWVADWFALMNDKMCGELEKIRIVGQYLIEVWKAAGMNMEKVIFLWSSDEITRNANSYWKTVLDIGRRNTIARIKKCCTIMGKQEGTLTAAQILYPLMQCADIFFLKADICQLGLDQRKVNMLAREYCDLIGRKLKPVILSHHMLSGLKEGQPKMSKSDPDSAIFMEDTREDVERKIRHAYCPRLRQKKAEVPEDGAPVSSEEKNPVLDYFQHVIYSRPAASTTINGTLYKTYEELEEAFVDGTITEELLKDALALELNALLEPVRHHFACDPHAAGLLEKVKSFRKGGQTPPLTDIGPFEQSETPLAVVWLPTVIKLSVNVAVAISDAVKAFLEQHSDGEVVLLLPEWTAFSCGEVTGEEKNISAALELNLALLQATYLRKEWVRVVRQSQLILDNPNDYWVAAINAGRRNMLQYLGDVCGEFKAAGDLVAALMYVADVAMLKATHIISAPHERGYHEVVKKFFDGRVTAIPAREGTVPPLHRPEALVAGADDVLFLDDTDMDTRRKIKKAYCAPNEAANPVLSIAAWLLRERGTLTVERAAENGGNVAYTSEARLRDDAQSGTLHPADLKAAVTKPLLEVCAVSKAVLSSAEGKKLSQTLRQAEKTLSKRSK

[10] = biological target: T4, Tyrosyl-tRNA synthetase, putative (Trypanosoma cruzi (strain CL Brener)); experiment: Trypanosoma cruzi tyrosyl tRNA synthetase (TcYRS) SOP; assay type: functional; conditions: 30 µM
[11] = biological target: Chromo domain-containing protein 1 (Saccharomyces cerevisiae (strain ATCC 204508 / S288c) (Baker's yeast)) (UniProt P32657); experiment: ScCHD-1 Enzyme Inhibition Assay; assay type: functional; conditions: 30 µM; also: in the data most compounds retested in dose-response had high values
Chromo domain-containing protein 1 (Saccharomyces cerevisiae (strain ATCC 204508 / S288c) (Baker's yeast)), sequence (P32657 whole entry, the tested form may be a part): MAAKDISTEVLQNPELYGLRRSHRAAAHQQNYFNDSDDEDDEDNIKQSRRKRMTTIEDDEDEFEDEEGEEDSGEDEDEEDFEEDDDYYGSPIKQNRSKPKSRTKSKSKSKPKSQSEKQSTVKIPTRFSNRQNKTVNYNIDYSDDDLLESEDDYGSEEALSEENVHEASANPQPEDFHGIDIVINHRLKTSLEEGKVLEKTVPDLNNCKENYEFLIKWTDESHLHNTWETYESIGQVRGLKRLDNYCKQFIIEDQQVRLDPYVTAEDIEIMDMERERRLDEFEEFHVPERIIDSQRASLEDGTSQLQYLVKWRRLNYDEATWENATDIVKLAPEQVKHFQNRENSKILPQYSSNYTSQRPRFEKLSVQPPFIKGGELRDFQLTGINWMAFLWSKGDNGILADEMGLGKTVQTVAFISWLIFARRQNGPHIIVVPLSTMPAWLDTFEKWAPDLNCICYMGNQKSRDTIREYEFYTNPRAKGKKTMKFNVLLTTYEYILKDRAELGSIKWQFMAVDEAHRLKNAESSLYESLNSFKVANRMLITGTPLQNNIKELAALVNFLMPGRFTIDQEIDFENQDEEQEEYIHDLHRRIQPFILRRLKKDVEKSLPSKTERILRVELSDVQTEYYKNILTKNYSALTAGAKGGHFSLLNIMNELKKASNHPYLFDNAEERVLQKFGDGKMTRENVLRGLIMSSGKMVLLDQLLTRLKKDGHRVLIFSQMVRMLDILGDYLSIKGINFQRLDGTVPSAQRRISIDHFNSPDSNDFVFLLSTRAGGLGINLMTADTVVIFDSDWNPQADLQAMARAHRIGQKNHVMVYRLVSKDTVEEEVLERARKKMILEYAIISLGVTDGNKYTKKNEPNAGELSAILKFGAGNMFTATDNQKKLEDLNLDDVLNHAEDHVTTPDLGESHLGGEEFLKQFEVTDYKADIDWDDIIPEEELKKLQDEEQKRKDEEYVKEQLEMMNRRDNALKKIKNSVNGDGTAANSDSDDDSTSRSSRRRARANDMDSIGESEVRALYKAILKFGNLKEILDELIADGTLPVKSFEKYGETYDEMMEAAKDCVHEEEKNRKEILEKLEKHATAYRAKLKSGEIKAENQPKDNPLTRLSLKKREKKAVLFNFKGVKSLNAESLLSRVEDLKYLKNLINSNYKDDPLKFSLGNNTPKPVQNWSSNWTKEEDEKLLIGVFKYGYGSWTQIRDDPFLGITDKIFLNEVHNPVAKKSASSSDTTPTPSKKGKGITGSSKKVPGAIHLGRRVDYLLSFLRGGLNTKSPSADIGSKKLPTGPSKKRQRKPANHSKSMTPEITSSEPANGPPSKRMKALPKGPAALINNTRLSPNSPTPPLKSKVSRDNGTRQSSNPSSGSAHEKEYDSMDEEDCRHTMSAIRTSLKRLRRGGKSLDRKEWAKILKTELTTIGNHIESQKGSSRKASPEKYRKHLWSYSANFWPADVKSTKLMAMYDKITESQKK

Protein translocase subunit SecA (Escherichia coli (strain K12)), sequence (P10408 whole entry): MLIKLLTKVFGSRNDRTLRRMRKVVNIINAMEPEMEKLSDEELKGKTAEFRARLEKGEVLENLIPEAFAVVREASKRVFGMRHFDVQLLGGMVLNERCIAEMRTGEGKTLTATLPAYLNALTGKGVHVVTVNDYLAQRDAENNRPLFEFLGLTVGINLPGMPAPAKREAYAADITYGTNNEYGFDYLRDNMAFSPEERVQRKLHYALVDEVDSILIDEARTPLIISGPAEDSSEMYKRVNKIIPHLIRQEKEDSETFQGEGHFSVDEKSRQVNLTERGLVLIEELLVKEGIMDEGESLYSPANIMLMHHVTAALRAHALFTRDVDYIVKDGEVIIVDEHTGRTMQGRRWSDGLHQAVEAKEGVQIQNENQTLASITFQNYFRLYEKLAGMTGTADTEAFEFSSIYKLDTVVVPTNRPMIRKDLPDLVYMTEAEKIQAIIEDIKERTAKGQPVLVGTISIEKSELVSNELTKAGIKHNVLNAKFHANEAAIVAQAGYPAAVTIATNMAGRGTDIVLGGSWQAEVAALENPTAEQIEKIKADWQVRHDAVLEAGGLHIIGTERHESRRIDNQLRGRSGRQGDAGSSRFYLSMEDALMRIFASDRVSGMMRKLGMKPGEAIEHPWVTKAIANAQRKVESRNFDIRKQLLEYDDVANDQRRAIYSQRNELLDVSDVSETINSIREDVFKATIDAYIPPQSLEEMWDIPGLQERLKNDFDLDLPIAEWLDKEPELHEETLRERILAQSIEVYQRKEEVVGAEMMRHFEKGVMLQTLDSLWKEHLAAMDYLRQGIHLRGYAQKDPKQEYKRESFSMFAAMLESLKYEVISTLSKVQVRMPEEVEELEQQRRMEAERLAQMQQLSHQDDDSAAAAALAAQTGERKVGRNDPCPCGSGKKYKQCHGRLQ
Sialic acid-binding Ig-like lectin 9 (Homo sapiens), sequence (Q9Y336 whole entry): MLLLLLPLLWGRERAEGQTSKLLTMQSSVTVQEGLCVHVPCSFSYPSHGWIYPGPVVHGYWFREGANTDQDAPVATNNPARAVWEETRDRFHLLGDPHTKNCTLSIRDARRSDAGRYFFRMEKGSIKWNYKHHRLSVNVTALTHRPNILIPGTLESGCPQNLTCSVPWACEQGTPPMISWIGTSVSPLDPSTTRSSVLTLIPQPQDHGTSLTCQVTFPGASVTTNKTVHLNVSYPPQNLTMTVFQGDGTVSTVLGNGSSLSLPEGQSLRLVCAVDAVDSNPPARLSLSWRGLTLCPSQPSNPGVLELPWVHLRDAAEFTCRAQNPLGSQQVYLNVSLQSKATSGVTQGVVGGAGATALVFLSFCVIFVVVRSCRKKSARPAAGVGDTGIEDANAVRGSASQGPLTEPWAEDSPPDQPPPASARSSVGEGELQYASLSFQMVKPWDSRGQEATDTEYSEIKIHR

| SMILES | Percent Effect [1] | Percent Effect [2] | Percent Effect [3] | Percent Effect [4] | Percent Effect [5] | Percent Effect [6] | Percent Effect [7] | Percent Effect [8] | Percent Effect [9] | Percent Effect [10] | Percent Effect [11] |
| --- | --- | --- | --- | --- | --- | --- | --- | --- | --- | --- | --- |
| Cc1nn(C)c(C)c1CC(=O)N1CCCC(n2ccnc2)C1 (stereo not given) | -1.6% | -5.26% | -1.17% | -5.34% | -3.27% | 1.8% | -0.592% | -1.26% | 1.48% | -1.24% | -1.5% |
| Cc1cccc2cc(CNCCCN3CCOCC3)c(=O)[nH]c12 | -7.31% | 17.6% | -2.19% | 3.5% | 6.13% | -2.09% | 11.2% | 2.24% | 3.23% | 14.3% | -27.6% |
| CC(C)(C)C(=O)NCCc1ccn(-c2ccccc2)n1 | -5.41% | 13.9% | 0.882% | 2.89% | -0.923% | 4.09% | 8.92% | 2.37% | 4.17% | 17.7% | -30% |
| Cc1cc(C(=O)NCc2ccccn2)no1 | 0.824% | 2.7% | -14.1% | -0.919% | 2.92% | -3.21% | 6.49% | 7.17% | 3.45% | -63% | 0.179% |
| c1ccc(Cc2noc(CNC3CCc4ncnn4C3)n2)cc1 (stereo not given) | -2.79% | 16.2% | -4.03% | 4.98% | 3.81% | -3.88% | 8.44% | 1.98% | 10.9% | 25.6% | -5.11% |
| O=C(CSc1ncccn1)N1C[C@H]2CC[C@@H]1CN(Cc1ccncc1)C2 | -4.87% | 11% | -5.51% | 21% | 6.46% | 8.64% | 12.9% | -3.77% | 5.38% | 7.5% | -3.96% |
| O=C(NCc1nnc2n1CCCC2)N(Cc1ccccc1F)C1CC1 | -2.88% | 5.41% | -1.8% | 0.0872% | -2.12% | -2.38% | 12.8% | 7.52% | 0.529% | 0% | -4.24% |
| Cc1cccc2c1cnn2CCCNC(=O)C(C)C | -4.75% | 13% | 0.24% | 14.3% | 7.96% | -5.52% | 6.16% | 5.24% | 5.38% | 11.1% | -0.927% |
| CNC(=O)[C@H]1C[C@@H]2CN(S(=O)(=O)c3ccccc3)C[C@@H]2N1C(C)=O | -5.14% | 7.79% | 3.54% | 8.79% | 8.95% | 1.38% | 8.32% | 18.1% | 5.38% | 11.1% | 1.18% |
| Cc1nn(C)c(C)c1NC(=O)CCn1ncc2c(C)cccc21 | -5.82% | 7.79% | 1.49% | 9.37% | 2.85% | 9.65% | 13.3% | 5.45% | 6.45% | 13.6% | 41.5% |
| CN(CC1CC1)C(=O)CN(Cc1cccc(O)c1)C1CCC(O)CC1 (stereo not given) | -0.997% | -2.7% | -5.33% | 8.92% | 1.07% | 24.6% | 11.1% | 12% | 0% | 1.24% | 0.446% |
| CC1(C)Cc2ccccc2-c2nc(NCCO)[nH]c(=O)c21 | -5.03% | 13.2% | 56% | 4.58% | -3.02% | 3.55% | 20% | 31.2% | 6.38% | 13% | -12.3% |
| CNS(=O)(=O)CCCN1CCCC1c1noc(C2CC2)n1 (stereo not given) | 0.851% | -2.53% | 9.34% | -2.31% | -2.74% | 4.56% | 9.91% | 10.4% | 0.493% | 1.27% | -7.17% |
| CC(C)=CCN(C)C1CCCN(Cc2noc(C)n2)C1 (stereo not given) | -2.36% | 18.9% | 22.7% | -3.99% | -3.06% | 1.29% | 9.7% | 15.7% | 1.98% | 13.4% | -3.38% |
| O=C(NCc1cc[nH]n1)NCC(c1ccco1)N1CCCC1 (stereo not given) | -3.53% | 8.11% | -2.2% | 17.4% | 1.66% | -0.744% | 12.4% | 7.09% | 5.38% | 11.1% | -2.11% |
| Cc1cnn(CCC(=O)N2CCCC(c3nc(C)no3)C2)c1 (stereo not given) | -3.87% | 24.3% | -8.95% | -1.06% | 5.94% | -4.41% | 16.9% | 11.1% | 4.43% | 23.5% | -10.1% |
| O=C(NCCNc1ccc(C(F)(F)F)cn1)c1ccc(Br)cc1F | -3.12% | 10.4% | 7.24% | -16.8% | -5.39% | -2.74% | 11.9% | 6.29% | 3.81% | 14.1% | -26.3% |
| COc1cccc2c1OCC(NC(=O)NC1CCN(C3CC3)CC1)C2 (stereo not given) | -3.95% | 0% | 4.77% | 0.911% | 4.77% | 0% | 10.6% | 3.27% | 6.38% | 7.79% | -0.292% |
| CC(C)C(=O)N1CCCC(c2ncncc2-c2ccncc2)C1 (stereo not given) | -0.489% | 10.7% | 4.63% | -4.06% | 5.91% | -4.89% | 6.61% | -4.43% | 1.06% | 8.97% | -4.02% |
| O=C(Cc1noc2ccccc12)N1CCCC1c1noc(C2CC2)n1 (stereo not given) | 0.239% | -2.7% | -6.79% | 3.85% | -4.62% | 0% | 7.39% | 86.2% | 2.46% | -6.17% | 5.86% |
